Measured values: PubChem BioAssay (NCI)
The panel holds about 83,000 compounds, 20% with a hit somewhere; the sample as a whole holds those more often.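 Compound tested at a single concentration for 48 hours in 96-well plates; a percent growth value below 10 was scored as active.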 Values without a mark were called inactive. The source made the active and inactive calls.

System: HL-60(TB) leukemia
Test: NCI-60 one-dose screen, 48 h (100 = growth as untreated, 0 = no growth, -100 = all killed)
Conditions: 10 µM unless noted

Structure (SMILES)	growth
COc1cc2cc(Oc3ccc(NC(=O)Nc4ccc(F)c(C(F)(F)F)c4)cc3)c(C)nc2cc1OCCN(C)C	94.3%
COc1ccc2c(c1)oc1c3[nH]c4ccccc4c3c3c(c21)C(=O)N(O)C3=O	53.3%
CC(C)(C)OC(=O)Nc1ccc(-c2cccc(Oc3ccc4nnc(Cl)n4n3)c2)cc1	64%
O=C(CCN1C(=O)/C(=C/c2ccccc2)SC1=S)N1CCOCC1	89.3%
O=C1/C(=C/c2cc(F)cc(F)c2)Cc2cc3c(cc21)OCO3	3.69% (active)
